Among the data in PubChem BioAssay AID1578 (Sanford-Burnham Center for Chemical Genomics, 2009) are inhibition values, retold here.

SMILES strings stand for the structures. Values joined by “and” are separate entries in the source; they are usually repeats but may differ in a detail not shown here. Equal entries are not always repeated. About 3,000 (1%) of roughly 290,000 compounds were called active. The full list was thinned out, with actives kept by preference. Values without a mark were called inactive. Rule as the data show it: active = inhibition mostly above about 36% (no sharp cut-off); inactive = mostly below about 34%.

The nature of the experiment: NOD1 signaling inhibitors, primary screen, cell-based, luminescence, uHTS (AID 1578).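 Also: HEK-293T reporter cells stimulated with the NOD1 agonist gamma-tri-DAP.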 As to conditions: NOD1-driven NF-kB luciferase reporter cells, at 4 µM, hits give high values.
On to `COc1cccc(NP(=O)(Oc2ccccc2)Oc2ccccc2)c1`, for which the inhibition is -28.2%.

Consider `O=C(NC1(C(F)(F)F)Oc2ccc(Cl)cc2O1)N1CCC2(CC1)OCCO2` (stereo not given), for which the inhibition was 5%.

As to `Cc1ccccc1-n1c(O)c(C=NCCN2CCOCC2)c(=O)[nH]c1=O`, the inhibition is -5.7%.

As to `O=C(Cn1nc(-c2ccc(Cl)cc2)ccc1=O)N1CCC2(CC1)OCCO2`, the inhibition is -21%.

In the case of `CCC(=NCCO)c1c(O)n(-c2ccccc2)c(=O)[nH]c1=O`, the inhibition is 11.4%.

As for `COc1cc2c(cc1OC)-c1c(OC)c(OC)c(OC)c3ccnc(c13)C2=O`, the inhibition is 25.5%.

Take `O=C1NC(=O)N(CCc2ccc(F)cc2)C(=O)/C1=C/C=C/c1ccccc1`: the inhibition is 42.2% (active).

On to `O=C1NC(=O)N(CCc2ccc(F)cc2)C(=O)/C1=C/c1ccco1`, for which the inhibition was 10.2%.

With `CC(C)c1ccc(N2C(=O)NC(=O)/C(=C/C=C/c3ccco3)C2=O)cc1`, the inhibition was 56.9%.

For the molecule `Cc1ccc(N2C(=O)NC(=O)/C(=C\C=C\c3ccco3)C2=O)cc1C`, the inhibition is 48.7%.

For the molecule `CC(C)c1ccc(N2C(=O)NC(=O)/C(=C\C=C\c3ccco3)C2=O)cc1`, the inhibition is 78.9% (active).

Regarding `O=C1NC(=O)N(CCc2ccc(F)cc2)C(=O)/C1=C/c1cccs1`, the inhibition is 12.9%.

For `CCCC(C)n1[nH]c(=O)c2c1NC(=O)CSC2c1ccccc1` (stereo not given), the inhibition is -4.2%.

For the molecule `COc1ccc(CCN(C)Cc2ccc(F)cc2F)cc1OC`, the inhibition is -4.5%.

For `O=[N+]([O-])c1ccc(Nc2ccccc2)cc1`, the inhibition is 26.1%.

For the molecule `CC(C)C(=O)Nc1nnc(CCN(CCc2nnc(NC(=O)C(C)C)s2)[N+](=O)[O-])s1`, the inhibition is 0.8%.

As for `COc1cc(CC2C(=O)N(C)C(=O)N(C)C2=O)ccc1OCc1ccccc1`, the inhibition was -15.9%.

On to `CC1CCC[C@H](O)CCCCCc2cc(O)cc(O)c2C(=O)O1` (stereo not given in full), for which the inhibition is -20.3% and 0.8%.

Take `C[C@H]1CCC[C@H](O)CCCCCc2cc(O)cc(O)c2C(=O)O1`: the inhibition is 71.9% (active).

Turning to `C[C@H]1CCCC(=O)CCCCCc2cc(O)cc(O)c2C(=O)O1`, the inhibition is 10.7%.

On to `COc1ccc(S(=O)(=O)NC(CC(=O)N2CCC3(CC2)OCCO3)C(C)C)cc1` (stereo not given), for which the inhibition is -3.9%.

Take `Cc1cccnc1-n1c(-c2ccccc2)nc2ccccc2c1=O`: the inhibition was -2.5%.

On to `O=C(c1ccco1)c1cn(Cc2ccccc2Cl)c2ccccc12`, for which the inhibition is 19.5%.

Take `CC1(C)C[C@H]2C=C(C=O)[C@]3(C=O)C[C@]3(C)[C@H]2C1`: the inhibition is 106% (active).

On to `Cc1c(P(=S)(c2ccccc2)c2ccccc2)[n+]2ccccc2n1C`, for which the inhibition was -18.7%.
